Assay outcomes (PubChem BioAssay)
PNC inhibitor = perinucleolar compartment assembly inhibition | PC3M PTB-GFP, PNC prevalence imaging, 16 h; hits give low values | activity change (PNC), negative = inhibition, % at 10 µM | 3.1% of 140,000 active | AID 2417;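 active = readout at or below -70, meaning at least 70% loss of cells showing the perinucleolar compartment, a nuclear body marking cancer cells; inconclusive = readout between -30 and a set limit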;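 also: plate controls were DMSO wells for no effect and camptothecin positive control wells for full effect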
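Compounds are pinned in duplicate onto adhered PC3M cells stably expressing GFP-tagged PTB and incubated 16 h at 37 C. Cells are then fixed, nuclei stained with Hoechst, and PNC-positive cells counted.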
ALDH1A1 inh = inhibitors of human aldehyde dehydrogenase 1A1 | P00352 | Potency, µM (top dose mostly 75.3 µM), inactives show at the top dose activity, negative = inhibition, most hits filed as inhibitors | 7.3% of 220,000 active | AID 1030 | Purified ALDH1A1, NADH fluorescence, propionaldehyde substrate; active = well fitted inhibition curve with a large enough effect, not every such curve was filed as active; inconclusive = small, poorly fitted or top-dose-only effect, or another doubt; inactive = no such curve, though single readings can be large or run the other way;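 also: potency is read from the fitted curve at half-maximal effect; plate controls were no enzyme wells and a reference inhibitor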
HPGD block = blocks human HPGD enzyme activity. P15428. purified HPGD, NADH fluorescence kinetic, PGE2 substrate. Potency, µM, for inactives: at the highest dose activity change, negative = inhibition, actives largely listed as inhibitors. 4.3% of 150,000 active. AID 894; active = well fitted inhibition curve with a large enough effect, not every such curve was filed as active; inconclusive = small, poorly fitted or top-dose-only effect, or another doubt; inactive = no such curve, though single readings can be large or run the other way; also: potency is read from the fitted curve at half-maximal effect
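20 nM HPGD preincubated 15 min at room temperature with compound in 50 mM Tris-HCl pH 8, 0.01% Tween 20. Started with 1 mM NAD+ and 30 uM prostaglandin E2; NADH fluorescence (360/450 nm) read 5 times over 30-s intervals, last minus first.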
IMPase Li inh = IMPase inhibition in cells with lithium potentiation; CHO-M1 cells, IP1 TR-FRET (IP-One), carbachol + lithium; Potency, µM (highest dose often 59.4 µM), without a hit: at the top dose activity, negative = IMPase inhibition, usual class: inhibitors; 0.35% of 210,000 active; AID 1457;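 also: IP1 builds up when IMPase is blocked and the TR-FRET signal falls; potency is read from the fitted curve at half-maximal effect; plate controls were basal vehicle for no effect and high inhibitor control for full effect; nearly all actives have a fitted effect of over 50% in size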
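IP1 accumulation measured by competitive TR-FRET in lysed CHO-M1 cells after 30 min compound exposure at 37C, with a small lithium addition to potentiate weak responses. Hill-equation AC50 from ratio and donor-channel data.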
IMPase inh = membrane-permeable compound that blocks inositol monophosphatase; P97697; CHO-M1 cells, IP1 accumulation, HTRF TR-FRET ratio; inhibition (IP1 accumulation), % at 46.1 µM; 120,000 tested, under 10 active; AID 901; active = well fitted curve in the direction sought with a large enough effect in the signal ratio, not every such curve was filed as active; inconclusive = small, poorly fitted or top-dose-only effect, or a change in a side signal; inactive = no such curve, though single readings can be large or run the other way; the % refers to the signal ratio;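 also: cells stimulated with carbachol in lithium chloride buffer; plate controls were DMSO basal wells for no effect and reference inhibitor wells for full effect; higher means more IMPase inhibition seen as more IP1 and lower FRET ratio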
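In this qHTS, compounds (final up to 46 uM) act on CHO-M1 cells that are then activated through the M1 receptor with carbachol, in pH 7.4 buffer containing 50 mM LiCl, for 30 min. IP1 accumulation is quantified by the IP-One immunoassay.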
ALOX12 inhib = inhibitors of human 12-lipoxygenase (ALOX12); Potency, µM (highest dose often 57.1 µM), for the others: at the highest dose activity change, negative = inhibition, actives largely listed as inhibitors; AID 1452; purified 12-hLO, xylenol orange hydroperoxide absorbance; 0.12% of 150,000 active; also: potency is read from the fitted curve at half-maximal effect; nearly all actives have a fitted effect of over 55% in size
Target sequence (P18054 whole entry, looked up): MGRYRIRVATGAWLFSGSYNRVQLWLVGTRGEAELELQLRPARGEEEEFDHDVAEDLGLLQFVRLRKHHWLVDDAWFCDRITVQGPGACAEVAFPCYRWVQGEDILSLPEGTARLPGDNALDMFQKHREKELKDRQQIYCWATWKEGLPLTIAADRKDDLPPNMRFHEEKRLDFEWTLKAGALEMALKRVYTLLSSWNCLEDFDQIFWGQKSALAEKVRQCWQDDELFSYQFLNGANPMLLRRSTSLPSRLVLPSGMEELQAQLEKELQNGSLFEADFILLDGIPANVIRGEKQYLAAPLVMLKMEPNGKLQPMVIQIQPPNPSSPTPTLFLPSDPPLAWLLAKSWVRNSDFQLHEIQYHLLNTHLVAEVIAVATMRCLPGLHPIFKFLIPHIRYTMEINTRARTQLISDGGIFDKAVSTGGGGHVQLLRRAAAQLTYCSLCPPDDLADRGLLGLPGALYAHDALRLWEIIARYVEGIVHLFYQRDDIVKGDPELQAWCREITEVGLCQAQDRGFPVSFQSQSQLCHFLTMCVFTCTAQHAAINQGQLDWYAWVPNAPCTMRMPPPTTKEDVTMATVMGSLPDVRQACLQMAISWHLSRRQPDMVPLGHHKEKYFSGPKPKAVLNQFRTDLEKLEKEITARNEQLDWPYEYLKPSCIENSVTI
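Hydroperoxide formation by human 12-lipoxygenase from 40 uM arachidonic acid was followed colorimetrically via ferric-xylenol orange complex, using the 573/405 nm absorbance ratio. Enzyme concentration was 150 nM, with 30 min reaction at room temperature.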
Active calls of the source: *; ! = not confirmed by another sample; [ ] = another dose, or the depositor's remark. A selection: hits, their analogues and other compounds. The true share with any hit is near 11%. Unless noted, calls follow the shape of the dose curve; as a rule, active = well fitted curve in the direction sought with a large enough effect; inconclusive = small, poorly fitted or top-dose-only effect, or another doubt; inactive = no such curve, though single readings can be large; an effect the other way counts as inactive or inconclusive. Unless noted, % is scaled to controls: 0 for no effect and ±100 for the full control effect.

For Cc1c(C(=O)NNC(=S)Nc2cccc(Cl)c2)nnn1-c1ccccc1 the results were PNC inhibitor 10, ALDH1A1 inh 11µM*, HPGD block -29%, IMPase Li inh -7% and ALOX12 inhib -4%.
For Cc1cn(C2OC(COC(=O)c3ccccc3)C(O)C2O)c(=O)[nH]c1=O (stereo not drawn) the results were PNC inhibitor -89*, ALDH1A1 inh 3%, HPGD block -8%, IMPase Li inh -7%, IMPase inh 4 and ALOX12 inhib 0%.
Cc1ccc(C)c(S(=O)(=O)Nc2ccc(C(=O)NCCc3ccccn3)cc2)c1 was read as ALDH1A1 inh -8% and IMPase Li inh 15%.
`O=C(O)C(O)C(O)(Cc1ccc(O)cc1)C(=O)O` (stereo not drawn) gave ALDH1A1 inh -2%, HPGD block -5% and IMPase Li inh 25%.
`CCOC(=O)C1=C(C)OC(N)=C(C#N)C1c1ccsc1` (stereo not drawn) gave PNC inhibitor -18, ALDH1A1 inh inconclusive, HPGD block -19%, IMPase Li inh -6%[38.3 µM], IMPase inh 3 and ALOX12 inhib -11%.
CCOC(=O)c1c(C)c(C(=O)NC(C)COC)c(C)n1CC (stereo not drawn) was read as PNC inhibitor -102*, ALDH1A1 inh 4%, HPGD block -19%, IMPase Li inh 0%, IMPase inh 7 and ALOX12 inhib 3%.
`Cc1cccc(NCCC(=O)c2ccc(Br)cc2)c1` gave PNC inhibitor -21, ALDH1A1 inh 0.79µM*, HPGD block -10%, IMPase Li inh 25%[38.3 µM], IMPase inh 2 and ALOX12 inhib -5%.
Screening Cn1c(-c2cnn(-c3ccccc3)c2-n2cccc2)n[nH]c1=S returned ALDH1A1 inh 22µM* and IMPase Li inh -4%.
`O=C1CC(SC2=NCCS2)C(=O)N1c1ccc(Br)cc1` (stereo not drawn) gave PNC inhibitor inconclusive, ALDH1A1 inh 7.9µM*, HPGD block -10%, IMPase Li inh 2% and ALOX12 inhib 2%.
Screening COc1ccc(-c2nnn(CC(=O)NCc3ccccc3)n2)cc1OC returned PNC inhibitor -119*, ALDH1A1 inh 4%, HPGD block -12%, IMPase Li inh 3%, IMPase inh 4 and ALOX12 inhib 2%.
For COc1cc(C2CC(=O)NC(SCC(=O)Nc3ccccc3C)=C2C#N)ccc1O (stereo not drawn) the results were PNC inhibitor -5, ALDH1A1 inh -2%, HPGD block -1%, IMPase Li inh -1%[38.3 µM], IMPase inh 2 and ALOX12 inhib -8%.
CCOc1ccc(-n2c(N)c(C(=O)NCc3cccnc3)sc2=S)cc1 was read as PNC inhibitor -15, ALDH1A1 inh inconclusive, HPGD block 35µM*, IMPase Li inh -15%[38.3 µM], IMPase inh 6 and ALOX12 inhib -20%.
For O=C(c1cc2ccccc2oc1=O)N(Cc1cccc(Br)c1)C1CCS(=O)(=O)C1 (stereo not drawn) the results were ALDH1A1 inh -3%.
For CO[C@@H]1COC(=O)[C@H](CCSC)NC(=O)C/C=C\[C@@H](C)COC(=O)[C@@H]2CCCN2C(=O)C/C=C\[C@H]1C the results were ALDH1A1 inh 0%[13.5 µM].
For COC(=O)c1sc(NC(=O)c2c(OC)cccc2OC)c(C#N)c1C the results were ALDH1A1 inh inconclusive and IMPase Li inh 11µM*.
For CC(C)OC(=O)C(C)Nc1n[nH]c(=S)[nH]c1=O (stereo not drawn) the results were ALDH1A1 inh 1% and IMPase Li inh inconclusive.
Cc1ccc(Cn2nnnc2CN2CCC(O)(c3ccccc3F)CC2)cc1 was read as PNC inhibitor -100*, ALDH1A1 inh inconclusive, HPGD block -10%, IMPase Li inh 13%, IMPase inh 7 and ALOX12 inhib -17%.
Screening COC(=O)Cn1c(C(=O)N(C)C)cc2c1C[C@H]1CN(C(=O)c3ccccc3)[C@@](Cc3ccc(OC)cc3)(C(=O)OC)[C@@H]21 returned ALDH1A1 inh 3%, HPGD block -10%, IMPase Li inh -13% and ALOX12 inhib -1%.
